Laboratory results taken from PubChem BioAssay AID1321 (The Scripps Research Institute Molecular Screening Center, 2008).
Where “and” joins values, the source holds several entries; their conditions need not be identical. Identical values can stand only once. Out of some 220,000 compounds screened, about 2,600 (1.2%) were called active.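 The calls were made as follows: active = activation above the mean of all tested compounds plus 3 SD, set per screening run (cut at about 8.8% in these data); inactive = the rest.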 Many of the other results were omitted from the sample, so actives are more common in it than they were.

biological target: Wee1-like protein kinase (Homo sapiens) (UniProt P30291); experiment: Wee1 degradation inhibitors, primary screen, cell-based, HeLa, Wee1K328M-luciferase, luminescence (AID 1321); conditions: HeLa Luc-Wee1K328M stability, at 5 µM, stronger effect = higher value, 100% = proteasome inhibitor MG132 effect;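 also: cells exposed to compound for 20 h before luminescence read; 0% = DMSO alone and 100% = MG132 at 30 µM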

Reporter increase, active:
CCOc1cc(C2C(C(=O)OC)=CN(C3CCCC3)C=C2C(=O)OC)cc(Br)c1O 14.3%
CCN(CC(=O)NC(=O)NCc1ccccc1)Cc1nc2ccccc2c(=O)[nH]1 10.5%
c1ccc(CN=C2Nc3ccccc3CS2)nc1 10.7%
CC(C)Oc1ccc(C(=O)Nc2cc(=O)n(C)c(=O)n2C)cc1 11%
CCOc1ccc(N2C(=O)CC(N(CCc3ccc(OC)c(OC)c3)C(=S)Nc3ccccc3)C2=O)cc1 (centres undefined) 10.8%
O=C(CNCc1cccs1)Nc1cc(S(=O)(=O)N2CCCC2)ccc1Cl 8.84%
COCC1CCCN(Cc2nc(-c3ccc4c(c3)OCO4)no2)C1 (centres undefined) 9.73%
O=C(N/N=C/c1ccc(OCC2COCCO2)cc1)c1ccc(Br)cc1 (centres undefined) 10.9%
O=C(N/N=C/c1ccco1)c1csc2c1CCCC2 9.05%
O=C(NNc1ccccc1Cl)C(O)(c1cccc(C(F)(F)F)c1)c1cccc(C(F)(F)F)c1 16.5%
CC(C)(C)c1ccc(C(=O)NCc2nnc(SCC(=O)N3CCCc4ccccc43)n2-c2ccccc2)cc1 9.34%
Brc1ccc2nc(N3CCCC3)sc2c1 18.3%
CN1CCN(C(c2cc3cc4c(cc3[nH]c2=O)OCCO4)c2nnnn2C2CCCC2)CC1 (centres undefined) 11.8%
CN1C(=O)/C(=C/C=C2\SCCN2C)OC1=S 9.67%
COc1cccc(-c2nnc(SCCOc3ccc4c(C)cc(=O)oc4c3)o2)c1 9.51%
Cc1cccc(OCC(=O)Nc2ccccc2F)c1 12.9%
Nc1[nH][nH]c(=O)c1N=Nc1ccc2c(c1)OCO2 9.03%
CCn1c(C(C)C)n[nH]c1=S 18.6%
Cc1ccc2nc3n(c(=O)c2c1)CCC3 12.8%
CCN(CC)c1ccc(NC(=O)c2ccc(Cl)nc2)cc1 10.4%

Reporter increase, inactive:
COc1ccc(NS(=O)(=O)c2ccc(Oc3c(C#N)cccc3C#N)cc2)cc1 -2.73%
CCOc1ccccc1NC(=O)C1CCN(S(=O)(=O)c2c(C)nn(C)c2C)CC1 -1.78%
Nc1nc(Nc2ccccc2)nc(NCCO)c1[N+](=O)[O-] -3.26%
O=C(O)c1cccc2c1C(=O)N(C1CCCCC1)C2 -0.13%
CCOC(=O)C/C(C)=N\Nc1ccc([N+](=O)[O-])cc1[N+](=O)[O-] -1.73%
Cc1ccc(N2C(=O)CC(N3CCSCC3)C2=O)c(C)c1 (centres undefined) -2.9%
COc1cccc(-c2nc3cc(C)ccc3o2)c1 1.41%
Cn1c2ccccc2c2cc(/C=C(\NC(=O)c3ccccc3)C(=O)NCC(=O)O)ccc21 -0.33%
Cn1ccc(NC(=O)Nc2ccc(Cl)cc2)n1 2.1%
CNC(=S)NNC(=O)c1oc2nc(-c3ccccc3)cc(-c3ccco3)c2c1N -0.32%
Cn1c(=O)c(=O)n(C)c2cc(S(=O)(=O)NCCN3CCN(c4ccccc4F)CC3)ccc21 3.58%
O=C(Cc1cc(=O)[nH][nH]1)N/N=C/c1ccccc1[N+](=O)[O-] -4.24%
CCOC(=O)c1nnn2c3ccccc3c(=O)n(C)c12 -0.3%
O=C(CN1CCSCC1)N/N=C/c1ccc(Cl)cc1 2.89%
O=C(O)Cc1csc(-c2cccc(Oc3ccccc3)c2)n1 3.33% and -2.75%
CCOc1ncccc1C(=O)OCC(=O)NC1CC1 -1.43%
Cc1ccc(NC(=S)N/N=C2/CCCc3c(C)cc(C)cc32)cc1 -2.2%
COC(=O)C1=C(N)Oc2cc(C)[nH]c(=O)c2C1c1ccc(Cl)cc1 (centres undefined) -0.92%
CC1(c2ccccc2)CC(C)(C)N(C(=O)c2cc([N+](=O)[O-])cc([N+](=O)[O-])c2)c2ccccc21 (centres undefined) -3.96%
CCn1c2ccccc2c2cc(NC(=O)COC(=O)c3ccccc3Br)ccc21 1.86%
COc1ccccc1NC(=O)C1=C(C)Nc2nc3ccccc3n2C1c1cccs1 (centres undefined) 5.69%
CCCC(=O)Nc1ccc2c(c1)nc(CCNC(=O)c1ccco1)n2C 1.75%
CC(C)CNC(=O)C(=O)NCc1ccccc1 -2.69%
O=C(COC(=O)c1cc(S(=O)(=O)N2CCCCC2)ccc1Cl)NCc1ccco1 5.36%
Cc1cc(C)cc(NS(=O)(=O)c2ccc(F)cc2)c1 -2.79%
OC(c1ccccc1)C(CN1CCOCC1)c1ccccc1 (centres undefined) 0.23%
NNC(=O)c1ccc(COCC(F)(F)C(F)F)cc1 2.09%
Fc1ccc(COc2cccc(-c3n[nH]c(=S)o3)c2)cc1 -0.05%
COC(=O)c1sc(NC(=S)NC(=O)c2ccc(C)cc2)nc1C -0.57%
CCC(=O)Nc1c(S(=O)(=O)c2ccccc2)c2nc3ccccc3nc2n1Cc1ccccc1 -1.34%
CCN(CC)CCNCC(=O)Nc1ccc(Oc2ccccc2)cc1 2.79%
O=C(O)[C@@H]1CCCN1c1ncnc2sc3c(c12)CCC3 3.81%
COc1ccc(CCN2C(=O)N(c3ccc(OC)cc3)C(=O)C2CC(=O)Nc2ccc(OC)cc2)cc1 (centres undefined) -1.78%
O=C(O)c1ccc(/C=N/NC(=O)c2ccc(Br)cc2)cc1 0.91%
O=C(Nc1ccccc1)c1cccnc1Nc1ccccc1 -2.05%
O=S(=O)(NCc1cccnc1)c1ccc(Br)s1 3.49%
O=C(Cc1ccc(F)cc1)NC1CCCC1 -1.42%
O=S(=O)(Cc1noc(-c2ccc(OC(F)(F)F)cc2)n1)c1ccc(F)cc1 4.61%
O=C(N/N=C/c1ccc(OCc2ccccc2)cc1)c1ccc(O)cc1 -1.31%
O=C(Nc1nc2ccc(S(=O)(=O)N3CCCC3)cc2s1)C1CCCO1 (centres undefined) -1.26%
COC(=O)c1cc2c(N)c(C(=O)c3ccc(Cl)cc3)sc2nc1C(OC)OC -2.57%
COc1cc2nc(Cl)nc(NCCO)c2cc1OC -0.52%
O=C(NNC(=O)c1cc2c(s1)CCCC2)c1ccccc1 4.34%
CC(NC(=O)C(C)(C)C)C(c1cccs1)N1CCN(Cc2ccccc2)CC1 (centres undefined) -2.56%
O=C(CCCCCN1C(=O)c2cccc3cccc(c23)C1=O)NCc1ccco1 -0.37%
Brc1ccc(-c2noc(-c3ccccc3)n2)o1 0.13%
COc1ccc(NC(=O)CCN2C(=O)/C(=C/c3ccc4c(c3)OCO4)SC2=S)cc1 0.36%
Cc1nc2cccnc2nc1C 6.05%
COCCCNC(=O)C1CCN(c2ccc(N3CCOCC3)nn2)CC1 -2.62%
CC(=O)Nc1ccc(OCC(=O)NCc2ccc(C)cc2)cc1 -0.21%
Cc1ccsc1C(C(=O)NC1CCCCC1)N(C(=O)Cc1cccs1)C1CC1 (centres undefined) -1.86%
CC1(C)CC(N2CCN(C(c3ccccc3)c3ccccc3)CC2)=CC(=[N+]2CCCCC2)C1 -0.62%
CCOC(=O)C1CCN(C(=O)Nc2ccc(C)c(Cl)c2)CC1 3.42%
COc1ccc(CCNC(=O)C(=O)Nc2ccc3nc4n(c(=O)c3c2)CCCCC4)cc1OC 1.04%
O=C(COc1ccccc1)N1CCN=C1SCc1cccc(F)c1 -0.6%
COC(=O)CC1=NN(c2ccccc2)C(=O)C1 -1.29%
COC(=O)Cn1c(O)c(N=NC(=O)OC)c2ccccc21 -1.42%
Cc1ccsc1/C=N/Nc1ccc(Cl)nn1 1.78%
Cc1cccc(N2CCN(Cc3nc(C4CC4)no3)CC2)n1 -3.23%
NC(=S)N/N=C/c1coc2cc(Cl)ccc2c1=O 7.29%
O=C(NC(=O)c1ccccc1N1CCCCC1)Nc1ccc(Br)cc1 -1.56%
CC1CCC(NC(=O)c2ccc(N3CCCC3=O)cc2)CC1 (centres undefined) 0.06%
O=C(CCl)Nc1cccc(CP(=O)(c2ccccc2)c2ccccc2)c1 1.71%
Cc1ccc(C(=O)Nc2nc(N)n(-c3ccccc3)n2)cc1 -0.93%
CN(c1cccc(NC(=O)Nc2ccc(Cl)cc2)c1)S(C)(=O)=O 4.1%
Cc1cc(C)c2c(n1)nn1c(-n3ccnc3)cc(C)nc21 2.99%
C/C(CC(C)C)=N\Oc1nc(C)cc(C)n1 -1.74%
Cc1onc(NC(=O)c2ccc([N+](=O)[O-])o2)c1Br 0.61%
Cn1c(SCC(=O)N/N=C/c2ccc(O)c(O)c2)nc2ccccc21 3.18%
O=c1[nH]c(SCc2cccc(F)c2)nc2ccccc12 -1.83%
CC(=O)c1cccc(CN2CCC(CO)(Cc3ccccc3)CC2)c1 -2.2%
O=C(O)c1ccc(/C=N/Nc2nc(N3CCCCC3)nc(N3CCCCC3)n2)cc1 -2.82%
COc1ccc(CN(Cc2ccc(OC)cc2)C(=O)c2cccs2)cc1 1.79%
CCCCCOC(=O)NCCOC(=O)Nc1ccc(C(=O)OCC)cc1 3.09%
O=C(CSc1nnc2n1CCCN2)c1ccccc1 1.24%
Cn1c(NC(=O)c2ccc3c(c2)OCO3)cc(=O)n(C)c1=O -1.07%
CC(C)c1ccc(C(=O)NCCCc2ccccc2)cc1 -2.16%
Cc1cccc(N(C(=O)Cc2cccs2)C(C(=O)NC2CCCC2)c2ccsc2)c1 (centres undefined) -1.49%
O=C(NCc1csc(-c2cccs2)n1)C1CC1 -1.28%
